# Rows were chosen to be rich in hits. Some 0.96% of all compounds tested hit in one or more screens of this group.
# beta cell repl: induces beta-cell replication in MIN6 cells. hit rate 0.29% among 330,000. proliferation, % at 10 µM. MIN6 cells proliferation, ATPlite luminescence, 48 h; cells starved in 0.2% serum; 100% = growth in 10% serum. AID 2380;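 active = compounds whose signal lies at least 3.5 SD above the mean of all wells on their plate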;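 also: 0% = DMSO-treated cells in low-serum medium and 100% = 10% serum control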
# DAGLB inh: blocks human DAGLB lipase activity; Q8NCG7; HEK293T DAGLB membrane lysate, EnzChek fluorogenic substrate; inhibition, % at 5.17 µM; hit rate 0.059% among 340,000; AID 504411; in the data active = inhibition above about 34%;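 also: 0% = enzyme with vehicle and 100% = wells lacking enzyme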
# V-ATPase pHluor: alters yeast V-ATPase proton transport; response, % at 10 µM; S. cerevisiae, pHLuorin cytosolic pH fluorescence; hit rate 0.37% among 350,000; in the data active = response mostly above about 7.3%, no sharp cut-off; inactive = mostly below about 5.4%; also: actives read high
# Rtt109 HAT inh: inhibitors of Candida albicans Rtt109/Vps75 histone acetyltransferase. purified Rtt109/Vps75, ThioGlo CoA-SH fluorescence, 4 h. hit rate 0.16% among 330,000. AID 540336. inhibition, % at 34.9 µM. Q5AAJ8;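 active = inhibition of at least 50% in every replicate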
# HDAC3 inhib: human HDAC3 inhibition | O15379 | recombinant HDAC3, fluorogenic peptide/trypsin coupled, fluorescence | inhibition, % at 8.3 µM | hit rate 0.15% among 320,000 | AID 2718; in the data active = inhibition above about 26%, passing the limit was not always enough
# Target sequence (O15379 whole entry, looked up): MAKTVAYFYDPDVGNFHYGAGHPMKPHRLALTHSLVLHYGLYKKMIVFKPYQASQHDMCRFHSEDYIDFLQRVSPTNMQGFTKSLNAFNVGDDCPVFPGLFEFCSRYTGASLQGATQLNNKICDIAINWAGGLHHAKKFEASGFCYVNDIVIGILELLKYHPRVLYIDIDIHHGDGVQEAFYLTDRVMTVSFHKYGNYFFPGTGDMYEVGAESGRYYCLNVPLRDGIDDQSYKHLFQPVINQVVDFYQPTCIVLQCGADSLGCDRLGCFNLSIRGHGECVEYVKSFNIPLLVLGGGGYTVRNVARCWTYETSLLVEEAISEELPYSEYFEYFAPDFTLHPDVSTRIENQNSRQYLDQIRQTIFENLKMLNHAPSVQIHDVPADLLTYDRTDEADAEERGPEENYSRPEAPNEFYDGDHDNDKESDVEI
# Numbers without * were called inactive; ? = inconclusive; nt = no result given.
SMILES,beta cell repl,DAGLB inh,V-ATPase pHluor,Rtt109 HAT inh,HDAC3 inhib
COc1ccc(S(=O)(=O)N2CCC(O)(c3ccc(Cl)cc3)CC2)cc1OC,5,-3,17*,-2,-5
O=C(c1csc2c1CCCC2)N1CCN(c2ncccn2)CC1,-3,2,7,-13,-1
CN(C)S(=O)(=O)NCCNC(=O)c1cc(OCC(F)(F)F)ccc1OCC(F)(F)F,-3,-1,-1,nt,0
O=c1oc(-c2cccnc2)nc2ccccc12,-3,3,0,5,?
CCCCC[C@H](O)/C=C/[C@H]1[C@H](O)CC(=O)[C@@H]1CCCCCCC(=O)O,-5,nt,nt,nt,-1
CCCN1C=CC(=C2C(=O)c3ccccc3C2=O)C=C1,-6,-3,8,7,13
O=C(COc1cccc(NC(=O)c2ccco2)c1)c1ccc(F)cc1,-2,1,19*,-3,-6
CC1CCN(C(=O)COC(=O)Cc2c[nH]c3ccccc23)CC1,-1,-1,13*,-29,2
CCCCCCCCn1ccc(=N)cc1,-4,-6,-8,-3,5
COc1ccc(-c2nc(N)n(C(=O)c3ccc(C)cc3)n2)cc1,-2,-11,-3,5,32*
C[C@H](NC(=O)c1ccc(C(C)(C)C)cc1)C(=O)N1CCN(C/C=C/c2ccccc2)CC1,-6,-11,-1,-1,13
CN(C)N=Nc1ccc(S(N)(=O)=O)cc1,1,0,1,-3,2
Cc1ccc(CNC(=O)C2CCCN(Cc3cnn(-c4ccccc4)c3-n3cccc3)C2)cc1 (stereo not given),-5,0,-2,-6,-5
O=C(c1cccnc1)N1N=C(C2CCCCC2)CC1(O)C(F)(F)F (stereo not given),1,0,2,-1,-5
CSc1nc2cc3c(cc2n1C(=O)c1ccc(C)cc1)OCCO3,3,0,-2,-1,1
CCC(C)(C)NC(=O)C1CCC(CNS(=O)(=O)c2cccc3nsnc23)CC1 (stereo not given),-2,1,2,-4,?
OCC(O)C(O)CC1SCCS1 (stereo not given),nt,-1,13*,4,nt
O=C1/C(=C/c2ccc(F)cc2)SC(=S)N1CC(=O)N1CCCCC1c1cccnc1 (stereo not given),-8,-2,0,53*,-1
Cc1cc(C)nc(NC(=O)/C=C/c2ccccc2Cl)n1,0,0,-1,1,-1
CN(Cc1nc2c(s1)CCCC2)C(=O)CCc1nnc(-c2ccccc2)o1,3,nt,2,3,-5
O=C(CC1C(=O)NCCN1Cc1ccccc1F)NC1CCCCCC1 (stereo not given),-2,-2,-4,4,5
COc1ccccc1NC(=O)CSC(N)=O,-7,-12,2,135*,63*
Cc1noc(C)c1CSCC(=O)Nc1cc(S(=O)(=O)N2CCCCC2)ccc1OC(C)C,4,-6,-3,-1,8
CNc1ncc(C(=O)c2ccc(F)cc2)s1,10*,-3,0,1,1
O=C1Nc2cc(C(=O)NCCN3CCCCCC3)ccc2S/C1=C/c1ccccc1F,nt,4,nt,nt,nt
SMILES,beta cell repl,DAGLB inh,V-ATPase pHluor,Rtt109 HAT inh,HDAC3 inhib
CC(C)Cn1c(N)c(C(=O)COC(=O)c2cc(S(=O)(=O)N3CCOCC3)ccc2Br)c(=O)n(C)c1=O,-6,0,-2,13,34*
C=CCc1c(O)nc(SCC(=O)c2ccccc2)[nH]c1=O,0,-2,-1,-21,37*
O=S(=O)(NC1CCN(Cc2ccccc2)CC1)c1cccc(S(=O)(=O)N2CCOCC2)c1,-3,0,15*,5,4
CC(=O)c1c(C)nn(C(=O)c2cccs2)c1C,1,-1,-4,0,41*
CCNc1nc(N)nc(-c2cc(Cl)ccc2O)n1,-1,1,6,14,3
COc1ccc(C2CC(=O)N3CN(c4ccc(C)c(Cl)c4)CSC3=C2C#N)cc1 (stereo not given),-1,4,0,-1,51*
COc1ccc(NC(=O)c2nc3ccccc3s2)cc1,-3,-8,0,54*,-5
CCOC(=O)c1c(C)[nH]c(C(=O)CSc2ccccc2)c1C,-3,-4,14*,-7,2
COc1ccc(C2NC(=O)C(C#N)=C(S)N2c2ccc(C)cc2)cc1OC (stereo not given),-1,1,-2,24,5
COc1ccc(-[n+]2c(C)cc(/C=C3\Sc4ccccc4N3C)cc2C)cc1,-6,-9,8,74*,19
CC(C)Sc1nc2c(cnn2-c2ccccc2)c(=O)[nH]1,4,-1,7,-4,2
Cc1cc(C)cc(NC(=O)NC(C)C2CCCO2)c1 (stereo not given),-5,1,0,56*,2
CCN(C(=O)COC(=O)c1c2c(nc3ccccc13)/C(=C/c1ccccc1)CC(C)C2)C1CCS(=O)(=O)C1 (stereo not given),-3,-2,-1,-6,6
O=C1c2sc3nc4ccccc4n3c2C(=O)N1c1ccccc1Cl,-7,6,10*,8,-1
COc1ccc(NC(=O)Nc2nnc(-c3cccs3)s2)cc1,-2,-3,-3,62*,2
O=S(=O)(Nc1ccc(O)c(Sc2nc3ccccc3s2)c1)c1cccc2ccccc12,-5,1,-2,58*,12
O=C(c1ccco1)n1nc(-c2cccnc2)nc1NCc1ccco1,-3,-1,0,-20,?
O=C(Nc1ccccc1)c1ccccc1NC(=O)c1ccccc1[N+](=O)[O-],0,-3,1,50*,18
CNc1oc(-c2ccco2)nc1C#N,-3,-1,-1,-13,-38
CCCCCN(C(=O)NC(=O)Nc1ccc(C)cc1C)S(C)(=O)=O,0,-1,-1,-12,16
CC1CN(c2sc(S(C)(=O)=O)nc2S(=O)(=O)c2ccc(Cl)cc2)CC(C)O1 (stereo not given),-1,1,13*,4,-1
CCN(CC)S(=O)(=O)c1ccc(N2CCCC2)c(NC(=O)C2=COCCO2)c1,-4,0,-2,3,3
CCCn1nc([N+](=O)[O-])c(C(C#N)c2nc3ccccc3s2)c(Cl)c1=O (stereo not given),-6,67*,2,15,5
C#CCOCCOCCOCCNc1nc(N2CCN(C(=O)CCCCCCCCCCNC(=O)[C@H](CCCCN)n3cc(C[C@@H](C)CC)nn3)CC2)nc(N2CCN(C(=O)CCCCCCCCCCNC(=O)[C@H](CCCCN)n3cc(C[C@@H](C)CC)nn3)CC2)n1,nt,4,8,6,53*
Cc1ccc(N/C(=C\C(=O)c2ccccc2)C(=O)O)cc1,7.1*,1,5,3,3
NC(=O)c1ccc(OCC(F)(F)C(F)(F)C(F)(F)C(F)(F)C(F)(F)C(F)F)cc1,0,-3,-1,-4,31*
CCOC(=O)C1=C(COC(=O)/C=C/c2ccc(OC)c(OC)c2)NC(=O)NC1C (stereo not given),4,-3,-3,14,2

# Bioassay records deposited in PubChem BioAssay by several laboratories.
